# In the supplement of paper PMC6992640:
# Counter-ions that a name gives are not always drawn.
# Tested on: WHIM30 (cells of a triple-negative basal-like breast cancer xenograft)
# Assay: cell viability of combination (% of vehicle); higher = less cytotoxic
# Details: 1 µM; 72 h; partner dose: 10 nM
# Protocol: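 PDX cells were treated for 72 h with each drug at 1 µM plus carfilzomib (10 nM; 100 nM for WHIM2). Luciferase viability is expressed as percent of vehicle.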
row,SMILES,cell viability of combination
1,COc1cccc2c1C(=O)c1c(O)c3c(c(O)c1C2=O)CC(O)(C(=O)CO)CC3OC1CC(N)C(O)C(C)O1.Cl (stereo not given) [Epirubicin HCl] + CC(C)C[C@H](NC(=O)[C@H](CCc1ccccc1)NC(=O)CN1CCOCC1)C(=O)N[C@@H](Cc1ccccc1)C(=O)N[C@@H](CC(C)C)C(=O)[C@@]1(C)CO1 [Carfilzomib],5.02
2,CC[C@H](C)[C@H]1O[C@]2(CC[C@@H]1C)C[C@@H]1C[C@@H](C/C=C(\C)[C@@H](O[C@H]3C[C@H](OC)[C@@H](O[C@H]4C[C@H](OC)[C@@H](O)[C@H](C)O4)[C@H](C)O3)[C@@H](C)/C=C/C=C3\CO[C@@H]4[C@H](O)C(C)=C[C@@H](C(=O)O1)[C@]34O)O2 [Ivermectin] + CC(C)C[C@H](NC(=O)[C@H](CCc1ccccc1)NC(=O)CN1CCOCC1)C(=O)N[C@@H](Cc1ccccc1)C(=O)N[C@@H](CC(C)C)C(=O)[C@@]1(C)CO1 [Carfilzomib],20.6
3,CCOC(=O)C1=C(COCCN)NC(C)=C(C(=O)OC)C1c1ccccc1Cl (stereo not given) [Amlodipine] + CC(C)C[C@H](NC(=O)[C@H](CCc1ccccc1)NC(=O)CN1CCOCC1)C(=O)N[C@@H](Cc1ccccc1)C(=O)N[C@@H](CC(C)C)C(=O)[C@@]1(C)CO1 [Carfilzomib],15.8
4,CC(Oc1cc(-c2cnn(C3CCNCC3)c2)cnc1N)c1c(Cl)ccc(F)c1Cl [(R)-Crizotinib] + CC(C)C[C@H](NC(=O)[C@H](CCc1ccccc1)NC(=O)CN1CCOCC1)C(=O)N[C@@H](Cc1ccccc1)C(=O)N[C@@H](CC(C)C)C(=O)[C@@]1(C)CO1 [Carfilzomib],27.4
5,COc1ncc(-c2ccc3nccc(-c4ccnnc4)c3c2)cc1NS(=O)(=O)c1ccc(F)cc1F + CC(C)C[C@H](NC(=O)[C@H](CCc1ccccc1)NC(=O)CN1CCOCC1)C(=O)N[C@@H](Cc1ccccc1)C(=O)N[C@@H](CC(C)C)C(=O)[C@@]1(C)CO1 [Carfilzomib],8.27
6,CN(C)CCOc1ccc(C(=C(CCCl)c2ccccc2)c2ccccc2)cc1.O=C(O)CC(O)(CC(=O)O)C(=O)O [Toremifene Citrate] + CC(C)C[C@H](NC(=O)[C@H](CCc1ccccc1)NC(=O)CN1CCOCC1)C(=O)N[C@@H](Cc1ccccc1)C(=O)N[C@@H](CC(C)C)C(=O)[C@@]1(C)CO1 [Carfilzomib],17.1
7,CCN(CC)CCNC(=O)c1c(C)[nH]c(C=C2C(=O)Nc3ccc(F)cc32)c1C.O=C(O)CC(O)C(=O)O [Sunitinib malate] + CC(C)C[C@H](NC(=O)[C@H](CCc1ccccc1)NC(=O)CN1CCOCC1)C(=O)N[C@@H](Cc1ccccc1)C(=O)N[C@@H](CC(C)C)C(=O)[C@@]1(C)CO1 [Carfilzomib],33.1
8,CNCCC(Oc1cccc2ccccc12)c1cccs1.Cl (stereo not given) [Duloxetine HCl] + CC(C)C[C@H](NC(=O)[C@H](CCc1ccccc1)NC(=O)CN1CCOCC1)C(=O)N[C@@H](Cc1ccccc1)C(=O)N[C@@H](CC(C)C)C(=O)[C@@]1(C)CO1 [Carfilzomib],16.1
9,CS(=O)(=O)CCNCc1ccc(-c2ccc3ncnc(Nc4ccc(OCc5cccc(F)c5)c(Cl)c4)c3c2)o1.Cc1ccc(S(=O)(=O)O)cc1.Cc1ccc(S(=O)(=O)O)cc1 [Lapatinib Ditosylate] + CC(C)C[C@H](NC(=O)[C@H](CCc1ccccc1)NC(=O)CN1CCOCC1)C(=O)N[C@@H](Cc1ccccc1)C(=O)N[C@@H](CC(C)C)C(=O)[C@@]1(C)CO1 [Carfilzomib],23.7
10,CN(C)CC=CC(=O)Nc1cc2c(Nc3ccc(F)c(Cl)c3)ncnc2cc1OC1CCOC1.O=C(O)C=CC(=O)O.O=C(O)C=CC(=O)O (stereo not given) [Afatinib dimaleate] + CC(C)C[C@H](NC(=O)[C@H](CCc1ccccc1)NC(=O)CN1CCOCC1)C(=O)N[C@@H](Cc1ccccc1)C(=O)N[C@@H](CC(C)C)C(=O)[C@@]1(C)CO1 [Carfilzomib],12.9
11,CNC1CCC(c2ccc(Cl)c(Cl)c2)c2ccccc21.Cl (stereo not given) [Sertraline HCl] + CC(C)C[C@H](NC(=O)[C@H](CCc1ccccc1)NC(=O)CN1CCOCC1)C(=O)N[C@@H](Cc1ccccc1)C(=O)N[C@@H](CC(C)C)C(=O)[C@@]1(C)CO1 [Carfilzomib],11
12,Cl.Fc1ccc(C2CCNCC2COc2ccc3c(c2)OCO3)cc1 (stereo not given) [Paroxetine HCl] + CC(C)C[C@H](NC(=O)[C@H](CCc1ccccc1)NC(=O)CN1CCOCC1)C(=O)N[C@@H](Cc1ccccc1)C(=O)N[C@@H](CC(C)C)C(=O)[C@@]1(C)CO1 [Carfilzomib],12.9
13,COc1ccc2cc1Oc1ccc(cc1)CC1c3c(cc4c(c3Oc3cc5c(cc3OC)CCN(C)C5C2)OCO4)CCN1C (stereo not given) [Cepharanthine] + CC(C)C[C@H](NC(=O)[C@H](CCc1ccccc1)NC(=O)CN1CCOCC1)C(=O)N[C@@H](Cc1ccccc1)C(=O)N[C@@H](CC(C)C)C(=O)[C@@]1(C)CO1 [Carfilzomib],9.41
14,Cc1cc(-n2c(=O)[nH]c(=O)n(C)c2=O)ccc1Oc1ccc(SC(F)(F)F)cc1 [Toltrazuril] + CC(C)C[C@H](NC(=O)[C@H](CCc1ccccc1)NC(=O)CN1CCOCC1)C(=O)N[C@@H](Cc1ccccc1)C(=O)N[C@@H](CC(C)C)C(=O)[C@@]1(C)CO1 [Carfilzomib],19.3
15,Clc1ccc(C(Cn2ccnc2)OCc2ccsc2Cl)c(Cl)c1 (stereo not given) [Tioconazole] + CC(C)C[C@H](NC(=O)[C@H](CCc1ccccc1)NC(=O)CN1CCOCC1)C(=O)N[C@@H](Cc1ccccc1)C(=O)N[C@@H](CC(C)C)C(=O)[C@@]1(C)CO1 [Carfilzomib],16.9
16,CS(=O)(=O)O.Cc1c(O)cccc1C(=O)NC(CSc1ccccc1)C(O)CN1CC2CCCCC2CC1C(=O)NC(C)(C)C (stereo not given) [Nelfinavir Mesylate] + CC(C)C[C@H](NC(=O)[C@H](CCc1ccccc1)NC(=O)CN1CCOCC1)C(=O)N[C@@H](Cc1ccccc1)C(=O)N[C@@H](CC(C)C)C(=O)[C@@]1(C)CO1 [Carfilzomib],26.7
17,COCCn1c2c([n+](Cc3cnccn3)c1C)C(=O)c1ccccc1C2=O.[Br-] + CC(C)C[C@H](NC(=O)[C@H](CCc1ccccc1)NC(=O)CN1CCOCC1)C(=O)N[C@@H](Cc1ccccc1)C(=O)N[C@@H](CC(C)C)C(=O)[C@@]1(C)CO1 [Carfilzomib],6.3
18,O=C(NC1CCN(CCCCC2(C(=O)NCC(F)(F)F)c3ccccc3-c3ccccc32)CC1)c1ccccc1-c1ccc(C(F)(F)F)cc1 [Lomitapide] + CC(C)C[C@H](NC(=O)[C@H](CCc1ccccc1)NC(=O)CN1CCOCC1)C(=O)N[C@@H](Cc1ccccc1)C(=O)N[C@@H](CC(C)C)C(=O)[C@@]1(C)CO1 [Carfilzomib],9.93
19,COc1nc2ccc(Br)cc2cc1[C@@H](c1ccccc1)[C@@](O)(CCN(C)C)c1cccc2ccccc12 [Bedaquiline fumarate] + CC(C)C[C@H](NC(=O)[C@H](CCc1ccccc1)NC(=O)CN1CCOCC1)C(=O)N[C@@H](Cc1ccccc1)C(=O)N[C@@H](CC(C)C)C(=O)[C@@]1(C)CO1 [Carfilzomib],22.5
20,Cl.Nc1ccn(C2OC(CO)C(O)C2O)c(=O)n1 (stereo not given) [Cytarabine hydrochloride] + CC(C)C[C@H](NC(=O)[C@H](CCc1ccccc1)NC(=O)CN1CCOCC1)C(=O)N[C@@H](Cc1ccccc1)C(=O)N[C@@H](CC(C)C)C(=O)[C@@]1(C)CO1 [Carfilzomib],18.8
